Experimental findings from PubChem BioAssay (EPA / NIEHS) are described below.

Where a structure was tested more than once in an assay, its records may differ in their call. Active and inactive are the calls of the source. The calls were made as follows: active = hit-call score of the fitted dose curve at least 0.9, where 1 is the maximum; inactive = score below 0.9.

Read-out in the assay: TIMP1, TIMP1 (gene 7076)
The assay can be described thus: LTEA_HepaRG_TIMP1: Life Technologies and Expression Analysis (LTEA) Assay for TIMP1 using HepaRG (AID 2283534).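 As to outcome: TaqMan qRT-PCR signal normalized to ACTB GAPDH and POLR2A housekeeping genes.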 The note with it: mRNA level, 48 h; actives raise or lower the signal. The method in brief: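 TIMP1 induction or repression in HepaRG cells after 48 h chemical exposure (eight concentrations, highest 100 uM), assessed by normalized qRT-PCR with bidirectional fitting to DMSO controls.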
As for `CCOC(=O)C(C)Oc1ccc(Oc2cnc3cc(Cl)ccc3n2)cc1` (configuration not stated), the result was inactive. For `CC(C)(c1ccc(O)cc1)c1ccc(O)cc1`, the call was inactive.

Turning to `COc1c(Cl)ccc(Cl)c1C(=O)O`, the call was inactive. Take `O=C(c1ccccc1)C1CCCCC1`: the compound was called inactive. On to `CC(=O)[C@H]1CC[C@H]2[C@@H]3CCC4=CC(=O)CC[C@]4(C)[C@H]3CC[C@]12C`, for which the AC50 was 22.2 µM (active).

As to `COC(=O)c1ccc(I)cc1S(=O)(=O)NC(=O)Nc1nc(C)nc(OC)n1`, the compound was classed as inactive. On to `C#CCOC(=O)[C@@H](C)Oc1ccc(Oc2ncc(Cl)cc2F)cc1`, for which the compound was called inactive. Consider `COCCO`, for which the compound was classed as inactive. The same measure, in the same setting: with `CCN(Cc1c(F)cccc1Cl)c1c([N+](=O)[O-])cc(C(F)(F)F)cc1[N+](=O)[O-]` the entry was “inactive”; with `CCCOC(=O)c1ccc(C(=O)OCCC)nc1`, “inactive”.

With `CCCCCCC(C)OC(=O)COc1nc(F)c(Cl)c(N)c1Cl` (configuration not stated), the outcome was inactive. Regarding `C[C@]12CC[C@@H]3c4ccc(O)cc4C[C@@H](CCCCCCCCCS(=O)CCCC(F)(F)C(F)(F)F)[C@H]3[C@@H]1CC[C@@H]2O` (some centres not stated), the compound was classed as inactive.

As to `O=C(O)c1ccccc1`, the result was inactive. `CCCCCOC(=O)COc1cc(N2C(=O)C3=C(CCCC3)C2=O)c(F)cc1Cl`: the result was inactive. As to `CCCCOCCOCCOCc1cc2c(cc1CCC)OCO2`, the result was inactive. For the compound `CCOC(=O)C(C)Oc1ccc(Oc2nc3ccc(Cl)cc3o2)cc1` (configuration not stated), the outcome was inactive. Take `CCCCOC(=O)[C@@H](C)Oc1ccc(Oc2ccc(C(F)(F)F)cn2)cc1`: the compound was called inactive. Same read-out and setting: with `S=C([S-])NCCNC(=S)[S-].[Mn+2]` the entry was “inactive”. In the case of `C=CCOC(Cn1ccnc1)c1ccc(Cl)cc1Cl` (configuration not stated), the call was inactive. As to `CCN(CC)C(=O)c1cccc(C)c1`, the compound was called inactive. For `N[C@@H](Cc1cc(I)c(Oc2ccc(O)c(I)c2)c(I)c1)C(=O)O`, the outcome was inactive. `O=C(Nc1ccc([N+](=O)[O-])cc1Cl)c1cc(Cl)ccc1O`: the AC50 was 3.18 µM (active). Take `CCSC(=O)N(CC(C)C)CC(C)C`: the compound was classed as inactive.

As for `CCCN(CCC)c1c([N+](=O)[O-])cc(C(F)(F)F)c(N)c1[N+](=O)[O-]`, the compound was classed as inactive. As for `COC(=O)CSc1cc(N=c2sc(=O)n3n2CCCC3)c(F)cc1Cl`, the call was inactive. As to `S=C(S)NCCNC(=S)S.[Mn+2].[S-]C([S-])=NCCN=C([S-])[S-].[Zn+2]`, the AC50 was 6.38 µM (active) and the result was inactive.

The term AC50 denotes the midpoint of the concentration-response curve, whichever way the signal moves.
